Our source for the growth inhibition values is PubChem BioAssay (NCI).

Each structure is given as a SMILES string. This is part of a sample that, as a whole, favours compounds with a hit. Of some 79,000 tested, about 15% had one in any assay. A number with no mark means an inactive call. Active and inactive are the calls of the source. No stated cut-off is given here; in the data, active means growth inhibition above about 70%; inactive means the rest.

Experiment [1] can be described thus: NCI Yeast Anticancer Drug Screen. Data for the rad50 strain (AID 155).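 Further: 0% = growth of vehicle-only cultures of the same strain.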 As to conditions: S. cerevisiae rad50 strain growth inhibition, hits give high values. In outline: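 Relative growth inhibition (compound vs vehicle) was measured in yeast with a defined repair-gene alteration.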
A short description of experiment [2]: NCI Yeast Anticancer Drug Screen. Data for the mec2-1 strain (AID 157). The note with it: S. cerevisiae mec2-1 strain, hits give high values. In outline:
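Cells of the genetically defined mec2-1 yeast strain are incubated with test compound. Inhibition of growth is calculated against vehicle-treated controls.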

A short description of experiment [3]: NCI Yeast Anticancer Drug Screen. Data for the sgs1 mgt1 strain (AID 161).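 Further: 0% = growth of cultures given vehicle only.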 The note with it: S. cerevisiae sgs1 mgt1 strain, hits give high values. In outline: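 Read-out: growth inhibition vs vehicle controls. Cells: mutant yeast strain deficient in DNA damage repair.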
Experiment [4] in a line: NCI Yeast Anticancer Drug Screen. Data for the cln2 rad14 strain (AID 165).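 Further: 0% = growth equal to vehicle treated cultures.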 The note with it: S. cerevisiae cln2 rad14 strain, hits give high values. In outline: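 The screen exposed genetically defined yeast (cln2 rad14) to test compounds and scored growth inhibition relative to vehicle-treated controls.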
Experiment [5] in a line: NCI Yeast Anticancer Drug Screen. Data for the bub3 strain (AID 167). As to conditions: S. cerevisiae bub3 mutant strain, hits give high values. In outline: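 Screening used yeast with an engineered genetic alteration affecting cell cycle control. Compound-exposed cultures were compared with vehicle cultures, and reduced growth was taken as inhibition.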
Experiment [6] can be described thus: NCI Yeast Anticancer Drug Screen. Data for the mlh1 rad18 strain (AID 175). The note with it: S. cerevisiae mlh1 rad18 strain growth inhibition, hits give high values. In outline: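 Compound-treated yeast growth, normalised to vehicle controls. Strain bears defined DNA repair mutations.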
The mark [7] stands for this setting: at 5.0 µM (retest, dose inferred, filed as 0.5).
[8] abbreviates: at 50.0 µM (retest, dose inferred, filed as 5.0).

For the molecule `CC/C(C)=C1\CCC(CN2CCOCC2)C1=O` (configuration not stated), the growth inhibition was 24% in experiment [1] (setting [7]); 61% in experiment [1] (setting [8]); 79% (active) in experiment [1] (at 50.0 µM); 20% in experiment [2] (setting [7]); 77% (active) in experiment [2] (setting [8]); 72% (active) in experiment [2] (at 50.0 µM). In addition, the growth inhibition in experiment [3] (setting [7]) is 24%; in experiment [3] (setting [8]), 70% (active); in experiment [3] (at 50.0 µM), 66.3%; in experiment [4] (setting [7]), 31%; in experiment [4] (setting [8]), 45%; in experiment [4] (at 50.0 µM), 48.8%. Also, the growth inhibition in experiment [5] (setting [7]) is 31%; in experiment [5] (setting [8]) it was 94% (active); in experiment [5] (at 50.0 µM) it was 62.9%; in experiment [6] (setting [7]), 14%; in experiment [6] (setting [8]), 90% (active); in experiment [6] (at 50.0 µM), 79.2% (active).

For `O=C(C[n+]1ccccc1Cl)c1ccc(F)cc1`, the growth inhibition in experiment [1] (setting [7]) was -3%; in experiment [1] (setting [8]) it was 99% (active); in experiment [1] (at 50.0 µM), -8%; in experiment [2] (setting [7]) it was -1%; in experiment [2] (setting [8]), 100% (active); in experiment [2] (at 50.0 µM), -0.8%. The growth inhibition in experiment [3] (setting [7]) was -1%; in experiment [3] (setting [8]) it was 99% (active); in experiment [3] (at 50.0 µM), 11.7%; in experiment [4] (setting [7]), -3%; in experiment [4] (setting [8]), 99% (active); in experiment [4] (at 50.0 µM) it was 79.5% (active). Also, the growth inhibition in experiment [5] (setting [7]) was 4%; in experiment [5] (setting [8]), 99% (active); in experiment [5] (at 50.0 µM), 1.45%; in experiment [6] (setting [7]) it was -1%; in experiment [6] (setting [8]) it was 99% (active); in experiment [6] (at 50.0 µM), -12%.

As to `CC(=O)/C(=C/n1c(=S)[nH]c2ccc([N+](=O)[O-])cc21)C(=O)Nc1ccc(Cl)cc1`, the growth inhibition in experiment [1] (setting [7]) was 1%; in experiment [1] (setting [8]) it was -1%; in experiment [1] (at 50.0 µM), 10.9%; in experiment [2] (setting [7]), -9%; in experiment [2] (setting [8]), 2%; in experiment [2] (at 50.0 µM), 6.75%. In addition, the growth inhibition was 0% in experiment [3] (setting [7]); -5% in experiment [3] (setting [8]); 16.7% in experiment [3] (at 50.0 µM); -21% in experiment [4] (setting [7]); -17% in experiment [4] (setting [8]); 46.4% in experiment [4] (at 50.0 µM). Besides, the growth inhibition in experiment [5] (setting [7]) is -4%; in experiment [5] (setting [8]), -2%; in experiment [5] (at 50.0 µM) it was 15.6%; in experiment [6] (setting [7]), 1%; in experiment [6] (setting [8]), -2%; in experiment [6] (at 50.0 µM), 22.3%.

With `Nc1ncnc2nc[nH]c12.[Ag]`, the growth inhibition in experiment [1] (setting [7]) was 98% (active); in experiment [1] (setting [8]), 99% (active); in experiment [1] (at 50.0 µM), 99.3% (active); in experiment [2] (setting [7]), 99% (active); in experiment [2] (setting [8]) it was 100% (active); in experiment [2] (at 50.0 µM) it was 99.7% (active). Moreover, the growth inhibition in experiment [3] (setting [7]) is 97% (active); in experiment [3] (setting [8]), 99% (active); in experiment [3] (at 50.0 µM), 99.7% (active); in experiment [4] (setting [7]) it was 99% (active); in experiment [4] (setting [8]), 99% (active); in experiment [4] (at 50.0 µM) it was 98.5% (active). Moreover, the growth inhibition in experiment [5] (setting [7]) is 99% (active); in experiment [5] (setting [8]) it was 99% (active); in experiment [5] (at 50.0 µM) it was 99.5% (active); in experiment [6] (setting [7]), 97% (active); in experiment [6] (setting [8]) it was 99% (active); in experiment [6] (at 50.0 µM), 99.7% (active).

With `COc1cc(C2OC(=O)c3ccccc3S2)ccc1O` (configuration not stated), the growth inhibition in experiment [1] (setting [7]) is 8%; in experiment [1] (setting [8]), 92% (active); in experiment [1] (at 50.0 µM), 98.7% (active); in experiment [2] (setting [7]), 12%; in experiment [2] (setting [8]), 98% (active); in experiment [2] (at 50.0 µM), 98.6% (active). Besides, the growth inhibition in experiment [3] (setting [7]) was -4%; in experiment [3] (setting [8]), 74% (active); in experiment [3] (at 50.0 µM) it was 71.6% (active); in experiment [4] (setting [7]) it was 7%; in experiment [4] (setting [8]), 76% (active); in experiment [4] (at 50.0 µM), 96% (active). The growth inhibition in experiment [5] (setting [7]) was 5%; in experiment [5] (setting [8]), 84% (active); in experiment [5] (at 50.0 µM), 95.5% (active); in experiment [6] (setting [7]) it was 13%; in experiment [6] (setting [8]) it was 98% (active); in experiment [6] (at 50.0 µM), 99.5% (active).

As to `CN(Cc1ccccc1)C(c1ccccc1)C(O)C(O)(c1ccccc1)c1ccccc1` (configuration not stated), the growth inhibition is -10% in experiment [1] (setting [7]); 40% in experiment [1] (setting [8]); 85.2% (active) in experiment [1] (at 50.0 µM); 10% in experiment [2] (setting [7]); 78% (active) in experiment [2] (setting [8]); 58.2% in experiment [2] (at 50.0 µM). The growth inhibition in experiment [3] (setting [7]) was -3%; in experiment [3] (setting [8]), 70% (active); in experiment [3] (at 50.0 µM), 87.3% (active); in experiment [4] (setting [7]) it was -26%; in experiment [4] (setting [8]), 16%; in experiment [4] (at 50.0 µM), 19.7%. The growth inhibition in experiment [5] (setting [7]) was -9%; in experiment [5] (setting [8]) it was 58%; in experiment [5] (at 50.0 µM) it was 30.4%; in experiment [6] (setting [7]) it was 18%; in experiment [6] (setting [8]), 81% (active); in experiment [6] (at 50.0 µM), 72.5% (active).

On to `CCOCCNCc1ccc(Cl)c(Cl)c1`, for which the growth inhibition in experiment [1] (setting [7]) is -145%; in experiment [1] (setting [8]) it was -89%; in experiment [1] (at 50.0 µM) it was 4.05%; in experiment [2] (setting [7]) it was -47%; in experiment [2] (setting [8]) it was -51%; in experiment [2] (at 50.0 µM), 0.1%. Further, the growth inhibition in experiment [3] (setting [7]) was -60%; in experiment [3] (setting [8]), -90%; in experiment [3] (at 50.0 µM), 2.7%; in experiment [4] (setting [7]), -51%; in experiment [4] (setting [8]), -53%; in experiment [4] (at 50.0 µM) it was 21.1%. The growth inhibition is -67% in experiment [5] (setting [7]); -50% in experiment [5] (setting [8]); -5.85% in experiment [5] (at 50.0 µM); -144% in experiment [6] (setting [7]); -85% in experiment [6] (setting [8]); -7.9% in experiment [6] (at 50.0 µM).

Regarding `CC1(C)CC(N(C(=O)/C=C/c2ccc([N+](=O)[O-])o2)C2CCCCC2)CC(C)(C)N1`, the growth inhibition in experiment [1] (setting [7]) was -5%; in experiment [1] (setting [8]), 97% (active); in experiment [1] (at 50.0 µM), 5.6%; in experiment [2] (setting [7]), -3%; in experiment [2] (setting [8]), 98% (active); in experiment [2] (at 50.0 µM), 13.9%. Moreover, the growth inhibition in experiment [3] (setting [7]) is -2%; in experiment [3] (setting [8]), 99% (active); in experiment [3] (at 50.0 µM), 40.2%; in experiment [4] (setting [7]) it was -6%; in experiment [4] (setting [8]), 97% (active); in experiment [4] (at 50.0 µM), 25.1%. Besides, the growth inhibition in experiment [5] (setting [7]) was -4%; in experiment [5] (setting [8]) it was 99% (active); in experiment [5] (at 50.0 µM), 7.95%; in experiment [6] (setting [7]) it was -1%; in experiment [6] (setting [8]), 97% (active); in experiment [6] (at 50.0 µM) it was 85% (active).

On to `O=C(Nc1ccccc1)OC1CCCC1`, for which the growth inhibition in experiment [1] (setting [7]) is 19%; in experiment [1] (setting [8]), 94% (active); in experiment [1] (at 50.0 µM), 85.5% (active); in experiment [2] (setting [7]) it was 11%; in experiment [2] (setting [8]) it was 88% (active); in experiment [2] (at 50.0 µM), 11.8%. Also, the growth inhibition is 12% in experiment [3] (setting [7]); 92% (active) in experiment [3] (setting [8]); 81.2% (active) in experiment [3] (at 50.0 µM); 8% in experiment [4] (setting [7]); 28% in experiment [4] (setting [8]); -3.85% in experiment [4] (at 50.0 µM). Also, the growth inhibition in experiment [5] (setting [7]) is 6%; in experiment [5] (setting [8]), 90% (active); in experiment [5] (at 50.0 µM), 50.1%; in experiment [6] (setting [7]), 12%; in experiment [6] (setting [8]), 94% (active); in experiment [6] (at 50.0 µM), 82.8% (active).
